According to PubChem BioAssay AID540317 (National Center for Advancing Translational Sciences (NCATS), 2011):
The whole screen tested about 390,000 compounds, of which about 2,200 (0.56%) were called active. Roughly 3% stayed inconclusive and do not appear here. Calls come from the whole dose curve; as a rule, active = well fitted inhibition curve with a large enough effect; inconclusive = small, poorly fitted or top-dose-only effect; inactive = no such curve, though single readings can be large or run the other way. Many of the other results were omitted from the sample, so actives are more common in it than they were.

molecular target: Chromobox protein homolog 1 (Homo sapiens) (UniProt P83916); assay: HTS for Inhibitors of HP1-beta Chromodomain Interactions with Methylated Histone Tails; details: AlphaScreen HP1-beta / biotin-H3K9me3 peptide binding; series mostly up to 114 µM; activity change, negative = inhibition: at the top concentration; note: nearly all actives have a fitted effect of over 70% in size
Sequence (P83916 whole entry, looked up): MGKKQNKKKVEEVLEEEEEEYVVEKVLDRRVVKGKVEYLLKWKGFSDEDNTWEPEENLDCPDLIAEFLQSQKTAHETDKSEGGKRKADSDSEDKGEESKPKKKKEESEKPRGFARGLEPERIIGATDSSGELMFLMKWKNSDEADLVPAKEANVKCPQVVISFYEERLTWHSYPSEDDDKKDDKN
Outline: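 Compound inhibition of the preformed complex between 50 nM HP1-beta and 50 nM biotinylated H3K9me3 peptide was read by AlphaScreen. Buffer was PBS pH 7.4 with 0.01% Tween-20. Incubations ran 30 min at room temperature, with 10 ug/mL donor/acceptor beads.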
Potency is the fitted concentration of half-maximal effect.

Row | SMILES | activity change, negative = inhibition | Potency
1 | O=C(CCc1cn(Cc2ccc(F)cc2)c2ccccc12)NC1CCCCC1 | 9.66% (inactive) | –
2 | Cc1ccc(CNS(=O)(=O)c2ccc(-c3cc(C(F)(F)F)on3)s2)cc1 | 48.9% (inactive) | –
3 | Clc1cccc(-n2ncc3c(NCCc4ccccc4)ncnc32)c1 | 97.1% (inactive) | –
4 | COc1ccc(C(=O)COC(=O)C(O)c2ccccc2)c(OC)c1 (stereo not drawn) | 24.5% (inactive) | –
5 | CCOc1ccccc1N(C)C(=O)c1cc2c(s1)-c1ccccc1OC2 | 26.3% (inactive) | –
6 | Cc1cccc(-n2c(N)c(C(=O)N3CCN(C)CC3)sc2=S)c1 | – | 7.94 µM (active)
7 | COc1ccc(Cn2c(=O)[nH]c3cc(C(=O)N4CCN(C(=O)c5ccco5)CC4)ccc3c2=O)cc1 | 24.4% (inactive) | –
8 | Cc1ccc(C)c(N2C(=O)N(Cc3c(F)cccc3Cl)c3ccccc3S2(=O)=O)c1 | 51.8% (inactive) | –
9 | CCOCCCNC(=O)c1ccc2nc(CCc3ccccc3)oc2c1 | 19.6% [at 57 µM] (inactive) | –
10 | CCN(C(=O)Cn1cnc2sc(C)c(S(=O)(=O)N3CCN(c4ncccn4)CC3)c2c1=O)c1ccccc1F | 46.6% (inactive) | –
11 | O=C(NC1=CC(=O)c2ccccc2C1=O)c1ccccc1 | – | 22.4 µM (active)
12 | COc1ccc(-c2ccc(C3C4C=CCCC4(C)C(=O)N3Cc3ccccc3)c(F)c2)cc1OC (stereo not drawn) | 14.5% (inactive) | –
13 | COc1ccc(C(CCN2CCOCC2)c2c(OC)cc(OC)c3c2OC(=O)CC3c2ccc(OC)cc2)cc1 (stereo not drawn) | -21.1% (inactive) | –
14 | C=C(C)C(=O)Nc1cccc(C2=NOC3(C2)C[C@H](C(N)=O)N(C(=O)C(c2ccccc2)c2ccccc2)C3)c1 (stereo partly drawn) | – | 12.6 µM (active)
15 | Cc1c(NC(=O)CCC2CCCCC2)cc(C(=O)N2CCOCC2)cc1[N+](=O)[O-] | 59.7% (inactive) | –
16 | Brc1nc2ncnc(NCc3ccco3)c2[nH]1 | 7.51% [at 57 µM] (inactive) | –
17 | COc1ccc(CCNS(=O)(=O)c2cc(-c3cc(C)no3)ccc2C)cc1OC | 38.1% (inactive) | –
18 | COC(=O)c1ccc2c(c1)N(CC(=O)Nc1ccc(C)c(C)c1)C(=O)c1ccccc1S2 | 24.8% [at 57 µM] (inactive) | –
19 | COc1cc(/C=C2/SC(=S)N(Cc3ccccc3)C2=O)cc(OC)c1O | – | 20 µM (active)
20 | CC1CCN(C(=S)c2cccc(O)c2)CC1 | -6.99% (inactive) | –
21 | CCOC(=O)c1ccc(NC(=O)c2c(NCc3cccs3)sc3c2CCCC3)cc1 | -7.25% (inactive) | –
22 | CCOC(=O)C1CCCN(C(=O)c2ccc(-n3ccc4ccccc43)s2)C1 (stereo not drawn) | 99.9% (inactive) | –
23 | CC1(C)N=C(SCc2ccccc2Cl)c2ccccc2N1 | 259% (inactive) | –
24 | CCN(CC)S(=O)(=O)c1ccc2c(c1)N(CC(=O)NCC(C)c1ccccc1)C(=O)CO2 (stereo not drawn) | 30.7% (inactive) | –
25 | Cc1cc([N+](=O)[O-])c(N2CCC[C@@H]2C(=O)O)c([N+](=O)[O-])c1 | 22.6% (inactive) | –

Row | SMILES | activity change, negative = inhibition | Potency
26 | CCCCC(=O)OC1=CN(Cc2ccccc2)S(=O)(=O)c2ccccc21 | 107% (inactive) | –
27 | Cc1cccc(C)c1-n1c(C)cc(/C=C2\C(=O)NN(c3ccccc3)C2=O)c1C | – | 15.8 µM (active)
28 | Cc1ccccc1CNC(=O)CCCn1nc(C)c2sc3ccccc3c2c1=O | 47.8% (inactive) | –
29 | CCOc1ccc(NC(=O)CSc2nnc3c(n2)[nH]c2ccc(S(=O)(=O)N4CCOCC4)cc23)cc1 | 11.7% (inactive) | –
30 | Cc1cc(NC(=O)CSc2ncc(C(=O)Nc3ccc(Cl)cc3)c(=O)n2C)no1 | 19.9% (inactive) | –
31 | Cc1noc(C)c1S(=O)(=O)Nc1ccc(C(=O)N2CCN(c3ccc(F)cc3)CC2)cc1 | 27.9% (inactive) | –
32 | COc1ccc(NC(=S)NCC2CCN(c3ccc(OC)cc3)C2)cc1 (stereo not drawn) | – | 25.1 µM (active)
33 | Cc1nc(N2CCOCC2)c2c(C(=O)NCc3cccc(Cl)c3)c(C)oc2n1 | 34.2% (inactive) | –
34 | Cc1cc2nn(-c3ccc(Cl)cc3)nc2cc1NC(=O)C(C)C | 35.5% (inactive) | –
35 | COc1ccc(/C=C/C(=O)c2cc(Br)ccc(=O)c2O)cc1 | – | 50.1 µM (active)
36 | OCCNc1ncnc2oc(-c3ccco3)c(-c3ccco3)c12 | -0.766% (inactive) | –
37 | COCCCn1c(Cc2csc(Nc3cccc(Cl)c3)n2)nnc1SCC(=O)OC1CCCCC1 | – | 50.1 µM (active)
38 | Cc1ccc(OCC(=O)Nc2ccc(Cl)c(-c3nc4ccccc4[nH]3)c2)cc1C | 41.1% (inactive) | –
39 | NS(=O)(=O)c1ccc(NC(=O)CSc2nnc3c(n2)[nH]c2ccccc23)cc1 | 58.7% (inactive) | –
40 | Fc1ccc(CSc2nc(NCc3ccccc3)c3ccccc3n2)cc1 | 61.9% (inactive) | –
41 | COc1ccccc1-c1cc(C(F)(F)F)nc(S(=O)(=O)CCCC(=O)Nc2ccc(F)cc2F)n1 | 62.8% (inactive) | –
42 | Cc1cccc(C)c1NC(=O)CNC(=O)C1CCCC1 | 9.1% (inactive) | –
43 | COc1ccc(S(=O)(=O)NNC(=O)Nc2ccc(C)cc2)c(OC)c1 | 28.3% (inactive) | –
44 | COc1ccc2c(c1)c(=Cc1ccc(N(C)C)cc1)c1cc(-c3ccccc3)[n+](C)n12 | – | 39.8 µM (active)
45 | O=C(O)c1ccc2c(c1)N(Cc1ccc(F)cc1)C(=O)c1ccccc1S2=O (stereo not drawn) | 28.1% (inactive) | –
46 | COc1ccc(C2CC(=O)N(Cc3ccccc3C)c3c2c(C)nn3-c2nc(C)cc(C)n2)c(OC)c1 (stereo not drawn) | 39.1% (inactive) | –
47 | Cc1ccc(Nc2cc(C)nc3c(C)ccc([N+](=O)[O-])c23)cc1 | – | 22.4 µM (active)
48 | O=C(CN1CCC(NC(=O)C2CC2)CC1)Nc1ccccc1[N+](=O)[O-] | 13.5% (inactive) | –
49 | COC(=O)CCc1ccccc1S(=O)(=O)N(CCC(=O)OC)Cc1ccccc1 | -5.53% (inactive) | –
50 | COc1ccc(CCNC(=O)c2ccc(-n3c(C)cc4c3CCCC4)cc2)cc1OC | 10.2% (inactive) | –

Row | SMILES | activity change, negative = inhibition | Potency
51 | COc1ccc2c(c1)C(=C(C#N)C#N)C(=O)N2CCc1ccccc1 | – | 39.8 µM (active)
52 | COc1cccc(-c2nc(S(=O)(=O)c3ccc(C)cc3)c(NCc3ccccc3)o2)c1 | 76.4% (inactive) | –
53 | O=C(CSc1nc2ccccc2nc1Cc1ccccc1)N1CCCCC1 | 41% [at 57 µM] (inactive) | –
54 | COc1ccc(N2C(=O)/C(=C\c3ccco3)N=C2SCC(N)=O)cc1Cl | 17.6% (inactive) | –
55 | CCOc1ccc(N(Cc2ccccc2)C(=O)c2nc(SCC)ncc2Cl)cc1 | 39.6% (inactive) | –
56 | CC1CCN(S(=O)(=O)c2ccc3c(c2)N(CC(=O)NCCc2ccccc2)C(=O)CO3)CC1 | 10.4% (inactive) | –
57 | Cc1ccc(C)c(Cn2c(CCCNC(=O)C3CCCCC3)nc3ccccc32)c1 | 31.9% (inactive) | –
58 | COc1ccc(NC(=O)N2CCCC(C(=O)Nc3ccccc3OC)C2)cc1 (stereo not drawn) | 67.2% (inactive) | –
59 | Cc1cc(=O)n(C)c(=O)n1CCCNc1ccccc1 | – | 56.2 µM (active)
60 | COc1ccc(C(=O)CSc2c(C(C)C)cnc3c2c(=O)n(C)c(=O)n3C)cc1 | 28.3% [at 57 µM] (inactive) | –
61 | CC1CCN(C(=O)c2ccc3c(c2)NC(=O)CN3)CC1 | 22.1% (inactive) | –
62 | CCN(Cc1ccccc1)S(=O)(=O)c1ccc2c(c1)CCCN2C(C)=O | 17.3% [at 57 µM] (inactive) | –
63 | Oc1ccc(N2CCN(C(=S)NCc3ccccc3)CC2)cc1 | -18.1% (inactive) | –
64 | Cc1ccc(CNC(=O)CCc2c(C)nn(-c3ccc(N4CCCC4)nn3)c2C)cc1 | 134% (inactive) | –
65 | COC(=O)c1ccccc1NC(=O)Cn1c(=O)n(-c2cccc(C(F)(F)F)c2)c(=O)c2c(C)c(C)sc21 | 12.3% (inactive) | –
66 | Cc1ccc(C(=O)Nc2ccccc2F)cc1S(=O)(=O)N1CCOCC1 | 39.4% (inactive) | –
67 | O=C(NC1CC(=O)N(c2ccc(F)cc2)C1)C1CCCCC1 (stereo not drawn) | -6.51% (inactive) | –
68 | COc1cc(NC(=O)c2cc3ccc4cccnc4c3[nH]2)cc(OC)c1OC | 21.2% (inactive) | –
69 | Cc1ccccc1C(=O)N(Cc1ccc(N(C)C)cc1)CC1CCCO1 (stereo not drawn) | -16.7% (inactive) | –
70 | O=C(COc1ccccc1[N+](=O)[O-])NC1CC1 | 39.7% (inactive) | –
71 | O=C(Nc1ccccc1Br)c1cc(CN2CCCC2)on1 | 13.6% (inactive) | –
72 | O=C1C(Cl)=C(Oc2ccccc2)C(=O)c2ccccc21 | – | 2 µM (active)
73 | COc1ccc(C(=O)Nc2nonc2-c2ccc(OC)c(OC)c2)cc1Cl | 29.6% (inactive) | –
74 | CCCCN1C(=O)/C(=C(/C#N)C(N)=O)c2ccccc21 | 23.7% (inactive) | –
75 | C[n+]1ccccc1C1CCCC/C1=N\Nc1ccc([N+](=O)[O-])cc1[N+](=O)[O-] (stereo not drawn) | 21.4% (inactive) | –

Row | SMILES | activity change, negative = inhibition | Potency
76 | CN1CCN(C(CNC(=O)c2ccccc2F)c2ccc3c(c2)OCO3)CC1 (stereo not drawn) | 23.5% [at 57 µM] (inactive) | –
77 | COc1ccc(-c2onc(C)c2C)cc1S(=O)(=O)NCCc1ccccc1 | 17.1% (inactive) | –
78 | CCCCc1nn2c(=O)cc(COC(=O)c3ccccc3NC(=O)C(C)(C)C)nc2s1 | 32.6% (inactive) | –
79 | CN=c1scc(-c2cc(OC)ccc2OC)n1/N=C/c1c(C)[nH]c2ccccc12 | – | 31.6 µM (active)
80 | CN(C)c1ccc(S(=O)(=O)NCC(=O)NCC2CCCCC2)cc1[N+](=O)[O-] | -11.4% (inactive) | –
81 | CSc1nc(-c2ccccc2Cl)nc2c1Cc1c(CO)cnc(C)c1O2 | 14.1% (inactive) | –
82 | Cc1ccc2c(c1)N(C(=O)Nc1ccc(Br)cc1F)CCO2 | 11.8% (inactive) | –
83 | CCCN1CCC(=O)N(C(CSc2ccc(OC)cc2)Cc2ccccc2)CC1 (stereo not drawn) | 30.4% (inactive) | –
84 | CCOc1cccc(NC(=O)c2ccc(F)c(S(=O)(=O)N(CC)c3cccc(C)c3)c2)c1 | 28.9% (inactive) | –
85 | Cc1ccc(OCC(=O)Oc2ccccc2[N+](=O)[O-])cc1 | 20.1% (inactive) | –
86 | CCC(C)c1ccc2oc(-c3ccc(NC(=O)c4cc5ccccc5o4)cc3)nc2c1 (stereo not drawn) | 5.45% (inactive) | –
87 | COc1ccc(CCn2c3c(c(=O)[nH]c2=S)CN(C(C)C)CN3)cc1OC | 3.75% (inactive) | –
88 | COc1ccc(Br)cc1C1C2C=CCC(C)C2C(=O)N1Cc1ccccc1 (stereo not drawn) | – | inactive
89 | c1ccc(CSc2nnc(-c3ccco3)c(-c3ccco3)n2)cc1 | – | 39.8 µM (active)
90 | Cc1cc(C)c(/C=C/c2onc(C)c2S(=O)(=O)N2CCC(C(=O)Nc3ccc(Cl)cc3C)CC2)c(C)c1 | 23.2% [at 57 µM] (inactive) | –
91 | Cc1cc(C=O)c(C)n1-c1ccc(NC2CCCCC2)c([N+](=O)[O-])c1 | – | 25.1 µM (active)
92 | O=C1Cc2cc(S(=O)(=O)Nc3ccc(OC(F)(F)F)cc3)cc3c2N1CCC3 | 43.4% (inactive) | –
93 | Oc1ccc2ccccc2c1N=Nc1nccs1 | – | 6.31 µM (active)
94 | Clc1ccccc1CSc1nncn2c1cc1occc12 | 4.73% (inactive) | –
95 | COc1ccc(Cc2nnc(SCC(=O)c3cccc([N+](=O)[O-])c3)n2C)cc1 | 8.15% (inactive) | –
96 | COc1ccc(CN2CCC(=O)c3ccccc3S2(=O)=O)cc1 | 34.2% (inactive) | –
97 | COc1cccc(NC(=O)N2CCN(C(=O)c3nsc4ccccc34)CC2)c1 | 51.1% (inactive) | –
98 | Cn1c(CCCOc2ccc(Cl)cc2Cl)n[nH]c1=S | -3.23% (inactive) | –
